Measured values reported in PubChem BioAssay AID1159580 (chemical genetic matrix, 2015).
The whole screen tested about 5,500 compounds, of which about 2,000 (36%) were called active. Not shown: some 18% with an inconclusive outcome. No stated cut-off is given here; in the data, active means normalized growth mostly below about 0.91 (no sharp cut-off); inconclusive means no clear call, values can overlap the other calls; inactive means mostly above about 0.92. The list shows a part of the results.

Assay: chemical genetic growth profiling, strain panel (AID 1159580);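 further: tested at 20 µM; growth read once vehicle control cultures reached saturation at 30 °C; 1 = growth at the plate median or of vehicle wells; lower values mean less growth of the strain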
Conditions: S. cerevisiae deletion strains, growth OD

Measured: normalized growth

O=C1CC2(CCCC2)CC(=O)N1CCCCN1CCN(c2ncccn2)CC1
inactive: locus YAL021C, strain ccr4, active compounds read low 0.985 | locus YAL026C, strain drs2, active compounds read low 1.03 | locus YAL030W, strain snc1, active compounds read low 0.998 | locus YAL040C, strain CLN3, active compounds read low 0.987 | locus YBL061C, strain skt5, active compounds read low 0.995 | locus YBR009C, strain hhf1, active compounds read low 0.989 | locus YBR023C, strain chs3, active compounds read low 0.996 | locus YBR171W, strain sec66, active compounds read low 1.01 | locus YBR231C, strain swc5, active compounds read low 0.993 | locus YBR279W, strain paf1, active compounds read low 0.999 | locus YCL011C, strain gbp2, active compounds read low 1 | locus YCL016C, strain dcc1, active compounds read low 1 | locus YCL061C, strain MRC1, active compounds read low 0.998 | locus YCL069W, strain vba3, active compounds read low 1 | locus YCR088W, strain abp1, active compounds read low 1.01 | locus YDL005C, strain med2, active compounds read low 0.993 | locus YDL040C, strain nat1, active compounds read low 0.996 | locus YDR001C, strain nth1, active compounds read low 1.02 | locus YDR069C, strain doa4, active compounds read low 0.978 | locus YDR137W, strain rgp1, active compounds read low 0.984 | locus YDR159W, strain sac3, active compounds read low 0.985 | locus YDR195W, strain ref2 0.974 | locus YDR297W, strain sur2, active compounds read low 1 | locus YDR334W, strain swr1, active compounds read low 1.01 | locus YDR335W, strain msn5, active compounds read low 1 | locus YDR392W, strain spt3, active compounds read low 0.801 | locus YEL003W, strain gim4, active compounds read low 1.01 | locus YEL037C, strain rad23, active compounds read low 1.01 | locus YEL061C, strain CIN8 (second series), active compounds read low 1.01 | locus YER002W, strain NOP16, active compounds read low 1.01 | locus YER015W, strain faa2, active compounds read low 0.998 | locus YER016W, strain bim1, active compounds read low 0.996 | locus YER111C, strain swi4, active compounds read low 1 | locus YER155C, strain BEM2 (second series), active compounds read low 1 | locus YFR010W, strain ubp6, active compounds read low 1.02 | locus YGL167C, strain pmr1, active compounds read low 0.991 | locus YGL173C, strain kem1, active compounds read low 1 | locus YGL227W, strain vid30, active compounds read low 1 | locus YGL240W, strain doc1, active compounds read low 0.978 | locus YGL253W, strain hxk2, active compounds read low 1.01 | locus YHR013C, strain ard1, active compounds read low 0.929 | locus YHR027C, strain rpn1, active compounds read low 1 | locus YHR030C, strain SLT2, active compounds read low 1.06 | locus YHR079C, strain IRE1, active compounds read low 1 | locus YHR142W, strain chs7, active compounds read low 1.02 | locus YJL092W, strain hpr5, active compounds read low 1.04 | locus YJL095W, strain BCK1 (second series), active compounds read low 0.995 | locus YJL095W, strain BCK1, active compounds read low 1 | locus YJL115W, strain asf1, active compounds read low 0.998 | locus YJL129C, strain trk1, active compounds read low 1.02 | locus YJL154C, strain vps35, active compounds read low 1 | locus YJL164C, strain tpk1, active compounds read low 0.986 | locus YJL166W, strain qcr8, active compounds read low 0.987 | locus YJL187C, strain SWE1, active compounds read low 0.996 | locus YJR066W, strain TOR1, active compounds read low 0.959 | locus YJR075W, strain HOC1, active compounds read low 0.978 | locus YKL160W, strain elf1, active compounds read low 0.986 | locus YKR026C, strain gcn3, active compounds read low 1.01 | locus YKR091W, strain srl3, active compounds read low 0.995 | locus YLL001W, strain dnm1, active compounds read low 0.983 | locus YLL026W, active compounds read low 0.987 | locus YLL041C, strain sdh2, active compounds read low 0.999 | locus YLR027C, strain aat2, active compounds read low 0.999 | locus YLR113W, strain HOG1, active compounds read low 1.04 | locus YLR221C, strain rsa3, active compounds read low 0.995 | locus YLR258W, strain gsy2, active compounds read low 0.977 | locus YLR262C, strain YPT6 (second series), active compounds read low 0.958 | locus YLR320W, strain mms22, active compounds read low 0.974 | locus YLR342W, strain FKS1, active compounds read low 1 | locus YLR357W, strain rsc2, active compounds read low 1.02 | locus YLR370C, strain arc18, active compounds read low 1.01 | locus YLR384C, strain iki3, active compounds read low 0.978 | locus YML120C, strain ndi1, active compounds read low 1 | locus YMR058W, strain fet3, active compounds read low 1 | locus YMR125W, strain sto1, active compounds read low 0.998 | locus YMR129W, active compounds read low 1.02 | locus YMR205C, strain PFK2, active compounds read low 0.994 | locus YMR231W, strain pep5, active compounds read low 0.992 | locus YNL071W, strain lat1, active compounds read low 0.999 | locus YNL128W, strain TEP1, active compounds read low 0.979 | locus YNL153C, strain GIM3, active compounds read low 0.996 | locus YNL175C, strain NOP13, active compounds read low 1.01 | locus YNL183C, strain NPR1, active compounds read low 0.96 | locus YNL197C, strain WHI3, active compounds read low 0.96 | locus YNL209W, strain ssb2, active compounds read low 0.986 | locus YNL224C, strain SQS1, active compounds read low 0.996 | locus YNL248C, strain rpa49, active compounds read low 1 | locus YNL322C, strain KRE1 (second series), active compounds read low 0.99 | locus YNR049C, strain mso1, active compounds read low 1.01 | locus YOR001W, strain rrp6, active compounds read low 0.988 | locus YOR070C, strain gyp1, active compounds read low 0.999 | locus YOR080W, strain dia2, active compounds read low 0.987 | locus YOR083W, strain WHI5 (second series), active compounds read low 1.01 | locus YOR083W, strain WHI5, active compounds read low 1.02 | locus YOR106W, strain vam3, active compounds read low 0.997 | locus YOR231W, strain MKK1, active compounds read low 1.01 | locus YOR265W, strain rbl2, active compounds read low 1 | locus YOR270C, strain vph1, active compounds read low 1.03 | locus YOR290C, strain snf2, active compounds read low 0.934 | locus YPL051W, strain arl3, active compounds read low 0.992 | locus YPL078C, strain atp4, active compounds read low 1 | locus YPL106C, strain sse1, active compounds read low 0.999 | locus YPL240C, strain hsp82, active compounds read low 1.01 | locus YPL241C, strain CIN2, active compounds read low 1 | locus YPL256C, strain CLN2, active compounds read low 0.999
